From the supplement of paper PMC13380429

These compounds were tested on Vero E6 infected with SARS-CoV-2 (assay: morphology score (similarity to uninfected cells); higher = more like uninfected cells). Details: 24 h.

| Structure (SMILES) | morphology score |
| --- | --- |
| O=C(Nc1nc2cccc(-c3ccc(CN4CCS(=O)(=O)CC4)cc3)n2n1)C1CC1 [filgotinib] (10 µM) | 0.154 |
| CC(C)NCC(O)c1ccccc1Cl (centres undefined) [clorprenaline] (10 µM) | 0.125 |
| CCCCCCCCCCCCC/C=C/[C@@H](O)[C@@H](N)CO[P@](=O)(O)OCC[N+](C)(C)C [sphingosylphosphorylcholine] (10 µM) | 0.000181 |
| Nc1ccc(/N=N/c2ccccc2)c(N)n1 [phenazopyridine] (10 µM) | 0.34 |
| Clc1ccc(COC(Cn2ccnc2)c2ccc(Cl)cc2Cl)c(Cl)c1 (centres undefined) [miconazole] (10 µM) | -0.274 |
| N[C@@H]1CCCCN(c2c(F)cc3c(=O)c(C(=O)O)cn(C4CC4)c3c2Cl)C1 [besifloxacin] (10 µM) | 0.165 |
| O=C1c2ccccc2CCC1CNCCc1ccc(O)cc1 (centres undefined) (10 µM) | 0.0149 |
| CN(CCOc1ccc(-c2ccc3c(c2)OCO3)cc1C(C)(C)C)CC(=O)O (10 µM) | -0.0713 |
| O=C1N=C2SCCN2C(=O)C1Cc1ccc(Cl)cc1 (centres undefined) [nuclomedone] (10 µM) | 0.238 |
| CCC(=O)N[C@@H]1Cc2ccccc2[C@H](c2ccccc2)C1 (10 µM) | -0.0816 |
| CCOC(=O)CCNc1cc(N2CCc3ccccc3CC2)nc(-c2ccccn2)n1 (0.833333 µM) | -0.0369 |
| O=C1CS[C@@H](c2ccccc2Cl)c2cc(Cl)ccc2N1 (racemic) (10 µM) | 0.245 |
| O=c1ccc2cc3ccoc3cc2o1 [psoralen] (10 µM) | -0.0337 |
| CCS(=O)(=O)N(C)[C@H]1c2cc(C#N)ccc2OC(C)(C)[C@@H]1O [chromanol-293B-(-)-[3R,4S]] (10 µM) | 0.135 |
| O=C1OC(c2ccc(O)cc2)(c2ccc(O)cc2)c2ccccc21 [phenolphthalein] (10 µM) | 0.0414 |
| CO[C@H]1C[C@@H]2CC[C@@H](C)[C@@](O)(O2)C(=O)C(=O)N2CCCC[C@H]2C(=O)O[C@H]([C@H](C)C[C@@H]2CC[C@@H](O)[C@H](OC)C2)CC(=O)[C@H](C)/C=C(\C)[C@@H](O)[C@@H](OC)C(=O)[C@H](C)C[C@H](C)/C=C/C=C/C=C/1C [sirolimus] (10 µM) | -0.126 |
| NCC(O)c1ccc(O)cc1 (centres undefined) [octopamine] (10 µM) | -0.0363 |
| COc1cc2c(NC3CCN(CC4CCCCC4)CC3)nc(N3CCCN(C(C)C)CC3)nc2cc1OCCCN1CCCCC1 (0.833333 µM) | 0.165 |
| CC(=O)NCCC(=O)N[C@@H](Cc1c[nH]cn1)C(=O)O [N-acetylcarnosine] (10 µM) | -0.122 |
| NC(=O)C[S+]([O-])C(c1ccccc1)c1ccccc1 (centres undefined) (10 µM) | 0.113 |

| Structure (SMILES) | morphology score |
| --- | --- |
| O=[N+]([O-])c1ccccc1S(=O)(=O)NCC1CCC(CNC[C@H]2CCc3ccccc3C2)CC1 (some centres undefined) (0.833333 µM) | -0.0186 |
| CCNC(=O)/C=C/c1cccc(Br)c1 [cinromide] (10 µM) | 0.135 |
| CC1(C)S[C@@H]2[C@H](N3C(=O)[C@@H](c4ccccc4)NC3(C)C)C(=O)N2[C@H]1C(=O)O [hetacillin] (10 µM) | 0.138 |
| CN1CCC[C@@H]1Cc1c[nH]c2ccc(CCS(=O)(=O)c3ccccc3)cc12 [eletriptan] (10 µM) | 0.207 |
| O=C(O)CCCCCCNC1c2ccccc2CCc2ccccc21 [amineptine] (10 µM) | 0.118 |
| Cc1nc2sccn2c(=O)c1CCN1CCC(=C(c2ccccc2)c2ccc(F)cc2)CC1 (10 µM) | 0.149 |
| C=C1/C(=C\C=C2/CCC[C@]3(C)[C@@H]([C@H](C)CC[C@@H](O)C(C)C)CC[C@@H]23)C[C@@H](O)C[C@@H]1O [tacalcitol] (10 µM) | -0.24 |
| C[C@H](c1ccc2ccc(OC3CCC(C(F)(F)F)CC3)c(C(F)(F)F)c2c1)N1C2CCC1CC(C(=O)O)C2 (some centres undefined) [autotaxin-modulator-1] (10 µM) | 0.317 |
| O=C(NOCC(O)CO)c1cc(Br)c(F)c(F)c1Nc1ccc(I)cc1F (centres undefined) (0.833333 µM) | -0.0489 |
| O=c1ncn2nc(Sc3ccc(F)cc3F)ccc2c1-c1c(Cl)cccc1Cl (10 µM) | -0.049 |
| O=C(O)c1ccccc1C(=O)Nc1ccc(-c2ccccc2)cc1 [kartogenin] (10 µM) | 0.214 |
| c1cc2c(cc1C1CCCCC1)c1c3n2CCNC3CCC1 (centres undefined) [tetrindole] (0.833333 µM) | -6.12e-06 |
| CSCC[C@H](NC(=O)[C@H](Cc1ccccc1)NC(=O)CNC(=O)CNC(=O)[C@@H](N)Cc1ccc(O)cc1)C(=O)O [metenkephalin] (10 µM) | 0.247 |
| CC#C[C@@H](CC(=O)O)c1ccc(OCc2cccc(-c3ccc(C(F)(F)F)cc3)c2)cc1 (10 µM) | 0.0803 |
| CNC(=O)c1c(C)oc2cc(Oc3ncnc4cc(OC)c(OC)cc34)ccc12 [fruquintinib] (10 µM) | 0.0139 |
| C[C@]12N[C@H](Cc3ccccc31)c1ccccc12 [dizocilpine-(-)] (10 µM) | 0.247 |
| COC(=O)Nc1nc2cc(C(=O)c3cccs3)ccc2[nH]1 [nocodazole] (0.833333 µM) | 0.025 |
| Cn1c(=O)c2c(ncn2C)n(C)c1=O [caffeine] (10 µM) | -0.174 |
| Cc1c(N(C)CS(=O)(=O)O)c(=O)n(-c2ccccc2)n1C [metamizole] (10 µM) | 0.141 |
